# Results filed as inconclusive are left out. Active and inactive are the calls of the source. Unless noted, calls come from the whole dose curve; as a rule, active = well fitted curve in the direction sought with a large enough effect; inconclusive = small, poorly fitted or top-dose-only effect, or another doubt; inactive = no such curve, though single readings can be large; an effect the other way counts as inactive or inconclusive.
# How the values were obtained:
# [1] = qHTS to identify inhibitors of the type 1 interferon - major histocompatibility complex class I in skeletal muscle: primary screen against the NCATS Mechanism Interrogation Plate v5.0 (MIPE) Libary (AID 1347411); note: nearly all actives have a fitted effect of over 65% in size; note: potency is the fitted concentration of half-maximal effect;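 for activity change, negative = inhibition: plate controls were vehicle for no effect and reference inhibitor for full effect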
# How it was run: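 Luminescence from CRISPR HiBit-tagged endogenous HLA-B in human myoblasts reported MHC class I level after 24 h of IFN-beta (4 ng/ml) plus compound. Compounds ran as 11-point 1:3 series, top 46 uM final.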
# [2] = Primary qHTS for inhibitors of nuclear receptor binding SET domain protein 2 (NSD2) in an isogenic RCH-ACV NSD2 p.E1099K mutant (9B) (AID 1645876); note: nearly all actives have a fitted effect of over 70% in size; note: potency is the fitted concentration of half-maximal effect
# [3] = Primary qHTS for inhibitors of nuclear receptor binding SET domain protein 2 (NSD2) in an RCH-ACV wild type WT cells (2C) (AID 1645877); note: nearly all actives have a fitted effect of over 70% in size; note: potency is the fitted concentration of half-maximal effect
# [4] = qHTS drug screen for cell cycle checkpoint inhibitors in PARPi-resistant BRCA-mutant ovarian cancer cell lines. (AID 1963452; calls by dose curve; note: potency is the fitted concentration of half-maximal effect); details: PEO1/OlaR viability, CellTiter-Glo luminescence, 96 h; for Z-AUC: stronger effect = lower value
# How it was run: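 PEO1, PEO4 and PEO1/OlaR ovarian cancer cells, 600 per well, exposed 96 h at 37C to a dilution series. Viability read by CellTiter-Glo luminescence, normalized to DMSO and empty wells; activity summarized as Z-AUC.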
# [5] = target: Phospholipid hydroperoxide glutathione peroxidase GPX4 (Homo sapiens) (UniProt P36969); assay: Primary qHTS Assay for Inhibitors of Recombinant Selenoprotein Glutathione Peroxidase 4 (GPX4) (AID 1845192); details: outcome: dose series up to 50 µM unless noted; note: nearly all actives have a fitted effect of over 65% in size; for activity change, negative = inhibition: % is set by controls: 0 for no effect and ±100 for the full control effect
# How it was run: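 qHTS, GR-coupled: GPX4 200 nM + cpd 30 min RT → GSH 1 mM, NADPH 0.5 mM, GR 100 nM → CHP 0.5 mM start; fluor 340/450 at t0 and t15 min; no-enzyme wells as control.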
# [6] = target: Glutathione peroxidase 1 (Homo sapiens) (UniProt P07203); assay: Primary qHTS Assay for Inhibitors of Recombinant Selenoprotein Glutathione Peroxidase 1 (GPX1) (AID 1845191); note: nearly all actives have a fitted effect of over 65% in size; for activity, negative = inhibition: % is set by controls: 0 for no effect and ±100 for the full control effect
# How it was run: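 GPX1 10 nM, GR 100 nM, GSH 1 mM, NADPH 0.5 mM, CHP 0.5 mM (final). 30-min cpd preincubation, RT. Ex340/Em450 read t=0, t=15 min.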
# [7] = qHTS assay to identify inhibitors of the type 1 interferon - major histocompatibility complex class I in skeletal muscle: Counter screen cell viability and HiBit confirmation (AID 1347412); details: iHSKM muscle cells + IFN-b, HiBiT or CellTiter-Glo, 24 h, at 45.9 µM (top of the series); note: % is set by controls: 0 for no effect and ±100 for the full control effect; nearly all actives have a fitted effect of over 60% in size
# How it was run: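 Human myoblast knock-in line, 4.0 ng/ml IFN-beta stimulation, 24 h compound treatment. Endpoints: HiBiT lytic luminescence (HLA-B level) and CellTiter Glo (ATP). Dosing 12 concentrations, 3-fold steps, 46 uM highest final.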
# [8] = measured here: PEO1 parental Z-AUC
# Sequence of Glutathione peroxidase 1 (Homo sapiens) (P07203 whole entry, looked up): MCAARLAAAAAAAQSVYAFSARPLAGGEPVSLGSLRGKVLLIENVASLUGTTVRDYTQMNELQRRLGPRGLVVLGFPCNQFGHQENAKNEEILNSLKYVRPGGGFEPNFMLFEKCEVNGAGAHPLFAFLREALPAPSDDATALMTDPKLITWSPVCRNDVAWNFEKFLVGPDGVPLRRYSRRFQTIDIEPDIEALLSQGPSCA
# Sequence of Phospholipid hydroperoxide glutathione peroxidase GPX4 (Homo sapiens) (P36969 whole entry, looked up): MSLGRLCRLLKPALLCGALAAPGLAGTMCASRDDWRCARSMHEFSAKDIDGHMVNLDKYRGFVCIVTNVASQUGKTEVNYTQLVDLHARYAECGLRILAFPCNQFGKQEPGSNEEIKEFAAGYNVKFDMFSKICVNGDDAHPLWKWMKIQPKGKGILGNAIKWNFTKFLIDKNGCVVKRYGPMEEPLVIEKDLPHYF
smiles,measurement,setting,value
O=C(O)CCNc1cc(N2CCc3ccccc3CC2)nc(-c2cccnc2)n1,Potency,[1],inactive
same,Potency,[2],inactive
same,Potency,[3],inactive
same,Z-AUC,[4],1.21 (inactive)
same,Z-AUC,[4]; [8],0.839
same,Z-AUC,[4]; measured here: PEO4 Z-AUC,0.897
COc1cc2c3c(n(CCCN4CCOCC4)c(=O)c2cc1OC)-c1cc2c(cc1C3=O)OCO2,Potency,[1],inactive
same,Potency,[2],0.372 µM (active)
same,Potency,[3],0.209 µM (active)
same,Potency,[5],inactive
same,Z-AUC,[4],-2.49 (inactive)
same,Z-AUC,[4]; [8],-2.16
same,Z-AUC,[4]; measured here: PEO4 Z-AUC,-0.656
C=C1C[C@H]2C=Nc3cc(OCCCOc4cc5c(cc4OC)C(=O)N4CC(=C)C[C@H]4C=N5)c(OC)cc3C(=O)N2C1,Potency,[1],inactive
same,Potency,[2],inactive
same,Potency,[3],inactive
same,Potency,[6],inactive
same,Z-AUC,[4],1.4 (inactive)
same,Z-AUC,[4]; [8],0.729
same,Z-AUC,[4]; measured here: PEO4 Z-AUC,0.852
O=C(CCCCCCC(=O)N/N=C/c1ccc(N(c2ccccc2)c2ccccc2)cc1)NO,Potency,[1],18.6 µM (active)
same,Potency,[2],1.18 µM (active)
same,Potency,[3],1.48 µM (active)
same,Z-AUC,[4],1.09 (inactive)
same,Z-AUC,[4]; [8],0.912
same,Z-AUC,[4]; measured here: PEO4 Z-AUC,0.729
CCNCCS(=O)(=O)NC[C@@]1(c2ccccc2)SC(NC(=O)C(C)(C)C)=NN1C(=O)C(C)(C)C,Potency,[1],inactive
same,Potency,[2],0.0093 µM (active)
same,Potency,[3],0.0074 µM (active)
same,Potency,[5],inactive
same,Potency,[4],0.0087 µM (active)
same,Z-AUC,[4]; [8],-2.33
same,Z-AUC,[4]; measured here: PEO4 Z-AUC,-2.54
Cc1cc(Nc2cc(N)ncn2)c(=O)n2c1C(=O)NC21CCCCC1,Potency,[1],inactive
same,Potency,[2],2.57 µM (active)
same,Potency,[6],inactive
same,Potency,[5],inactive
same,Z-AUC,[4],-0.649 (inactive)
same,Z-AUC,[4]; [8],0.752
same,Z-AUC,[4]; measured here: PEO4 Z-AUC,0.801
CCN(C(=O)c1ccccc1OC)c1cc2c(cc1N1CCNC[C@H]1C)n(C)c(=O)n2C,Potency,[1],inactive
same,Potency,[2],inactive
same,Potency,[3],inactive
same,Potency,[5],inactive
same,Z-AUC,[4],-0.888 (inactive)
same,Z-AUC,[4]; [8],-0.889
same,Z-AUC,[4]; measured here: PEO4 Z-AUC,-0.903
CCCNC(=O)c1cn2ncnc(Nc3cc(C(=O)NC4CC4)ccc3C)c2c1C,Potency,[1],inactive
same,Potency,[2],inactive
same,Potency,[3],inactive
same,Potency,[5],inactive
same,Z-AUC,[4],-0.306 (inactive)
same,Z-AUC,[4]; [8],0.435
same,Z-AUC,[4]; measured here: PEO4 Z-AUC,0.239
CCC(=O)O[C@]1(C(=O)CO)CC[C@H]2[C@@H]3CCC4=CC(=O)CC[C@]4(C)[C@H]3CC[C@@]21C,Potency,[1],inactive
same,Potency,[2],inactive
same,Potency,[3],inactive
same,Potency,[5],inactive
same,Z-AUC,[4],1.13 (inactive)
same,Z-AUC,[4]; [8],0.73
same,Z-AUC,[4]; measured here: PEO4 Z-AUC,1.13
CC(C)(O)CC[C@@H](O)[C@](C)(O)[C@H]1CC[C@@]2(O)C3=CC(=O)[C@@H]4C[C@@H](O)[C@@H](O)C[C@]4(C)[C@H]3CC[C@]12C,Potency,[1],inactive
same,Potency,[2],inactive
same,Potency,[3],inactive
same,Potency,[5],inactive
same,Z-AUC,[4],0.631 (inactive)
same,Z-AUC,[4]; [8],0.684
same,Z-AUC,[4]; measured here: PEO4 Z-AUC,0.947
CN1CCN(C(=O)c2ccc(-c3ccc4c(C=O)c(O)ccc4c3)s2)CC1,Potency,[1],29.4 µM (active)
same,Potency,[2],inactive
same,Potency,[3],inactive
same,Potency,[6],inactive
same,Z-AUC,[4],1.23 (inactive)
same,Z-AUC,[4]; [8],0.551
same,Z-AUC,[4]; measured here: PEO4 Z-AUC,0.471
CN1C(=O)[C@@H](NC(=O)c2cc(Cc3ccccc3)on2)COc2ccccc21,Potency,[1],inactive
same,Potency,[2],inactive
same,Potency,[6],inactive
same,Potency,[5],inactive
same,Z-AUC,[4],0.979 (inactive)
same,Z-AUC,[4]; [8],0.721
same,Z-AUC,[4]; measured here: PEO4 Z-AUC,1.08
O=C(O)CNC(=O)c1nc(Cl)c2ccccc2c1O,Potency,[1],inactive
same,Potency,[2],inactive
same,Potency,[3],inactive
same,Potency,[6],inactive
same,Z-AUC,[4],-0.321 (inactive)
same,Z-AUC,[4]; [8],-0.207
same,Z-AUC,[4]; measured here: PEO4 Z-AUC,-0.202
CONC(=O)Nc1ccc(-c2sc3c(c2CN(C)C)c(=O)n(-c2ccc(OC)nn2)c(=O)n3Cc2c(F)cccc2F)cc1,Potency,[1],inactive
same,Potency,[2],inactive
same,Potency,[6],inactive
same,Potency,[5],inactive
same,Z-AUC,[4],0.387 (inactive)
same,Z-AUC,[4]; [8],0.895
same,Z-AUC,[4]; measured here: PEO4 Z-AUC,0.818
CC[C@@]1(O)C(=O)OCc2c1cc1n(c2=O)Cc2c-1nc1ccccc1c2CCNC(C)C,Potency,[1],0.739 µM (active)
same,Potency,[2],0.0042 µM (active)
same,Potency,[3],0.0026 µM (active)
same,"activity, negative = inhibition",[6],-16.5% [at 4.49 µM] (inactive)
same,Potency,[4],0.0174 µM (active)
same,Z-AUC,[4]; [8],-2.94
same,Z-AUC,[4]; measured here: PEO4 Z-AUC,-1.65
O=C1NC(=O)/C(=C\c2ccc(-c3ccc(F)cc3)o2)S1,Potency,[1],inactive
same,Potency,[2],inactive
same,Potency,[3],inactive
same,Potency,[6],inactive
same,Z-AUC,[4],0.0775 (inactive)
same,Z-AUC,[4]; [8],0.696
same,Z-AUC,[4]; measured here: PEO4 Z-AUC,0.899
CC(C)(NS(=O)(=O)c1ccc2c(Cl)cnc(N=C(N)N)c2c1)C(=O)O,Potency,[1],inactive
same,Potency,[2],inactive
same,Potency,[3],inactive
same,Z-AUC,[4],-0.917 (inactive)
same,Z-AUC,[4]; [8],0.762
same,Z-AUC,[4]; measured here: PEO4 Z-AUC,0.0928
CNS(=O)(=O)Nc1nccc(Cc2c(C)c3ccc(Oc4ncccn4)cc3oc2=O)c1F,Potency,[4],2.75 µM (active)
CN(C)C(N)=NC(=N)N,outcome,[4],inactive
COc1cc2c3c(n(CCCNCCO)c(=O)c2cc1OC)-c1cc2c(cc1C3=O)OCO2,Potency,[2],0.0263 µM (active)
same,Potency,[3],0.0295 µM (active)
same,Potency,[6],inactive
same,Potency,[5],inactive
same,Potency,[4],0.0078 µM (active)
same,Z-AUC,[4]; [8],-2.45
same,Z-AUC,[4]; measured here: PEO4 Z-AUC,-1.56
same,"activity change, negative = inhibition",[7]; HiBiT,-14.1% (inactive)
same,"activity change, negative = inhibition",[7]; Viability,-9.73% (inactive)
C=CC(=O)N[C@H]1CCOC[C@H]1Nc1ncc2cc(-c3c(Cl)c(OC)cc(OC)c3Cl)ccc2n1,Potency,[1],inactive
same,Potency,[6],inactive
same,Potency,[5],inactive
same,Z-AUC,[4],1.21 (inactive)
same,Z-AUC,[4]; [8],0.408
same,Z-AUC,[4]; measured here: PEO4 Z-AUC,0.57

# — PubChem BioAssay (NCATS)
